Measured values published in PubChem BioAssay AID1240 (Sanford-Burnham Center for Chemical Genomics, 2008).
Hit rate of the full screen: of about 50,000 compounds, about 800 (1.6%) showed an effect of 50% or more. For the sample, strong results were picked, then their nearest neighbours and some compounds at random.

These compounds were tested against Bcl-2-like protein 10 (Homo sapiens) (UniProt Q9HD36) (assay: Phenotype converters, Bcl-B/TR3 peptide binding displacement, primary biochemical FP (AID 1240;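 note: 0% = Bcl-B with tracer peptide and DMSO and 100% = tracer peptide lacking Bcl-B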)). Conditions: GST-Bcl-B / FITC-TR3 peptide fluorescence polarization; stronger effect = higher value; compound at 3.75 mg/L.
Chain of Bcl-2-like protein 10 (Homo sapiens) (Q9HD36 whole entry, looked up): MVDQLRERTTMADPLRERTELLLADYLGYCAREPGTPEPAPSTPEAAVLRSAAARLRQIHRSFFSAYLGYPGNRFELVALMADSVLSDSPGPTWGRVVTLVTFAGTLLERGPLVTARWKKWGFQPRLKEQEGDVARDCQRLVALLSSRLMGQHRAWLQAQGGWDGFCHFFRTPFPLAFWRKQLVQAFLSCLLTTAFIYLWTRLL

SMILES | displacement [%]
COc1ccc(-c2nc3ccccc3o2)cc1NC(=O)c1cc2ccccc2cc1OC | -8.6
CN1C(=O)/C(=C\c2ccc(OCCOc3ccc([N+](=O)[O-])cc3)cc2)SC1=S | -0.4
COc1ccc(/C=C2\C(=O)NC(=O)N(c3cccc(Br)c3)C2=O)c(OC)c1 | 122
O=C(CN1C(=O)c2ccccc2C1=O)Nc1nc(-c2ccccc2)cs1 | -6.7
COC(=O)C1=C(C)N(Cc2ccccc2)C(=O)/C1=C\c1cccc([N+](=O)[O-])c1 | 2.4
CCOc1cccc(-c2cc(C(=O)N3CCCCCC3)c3ccccc3n2)c1 | -10.2
CCCCc1c(C)nc2ccc(C(=O)O)cc2c1Cl | 1
O=c1[nH]c(=O)n(-c2ccc(Cl)cc2)c(O)c1/C=C1/C=CC=N1 | -46
Cc1cc(NS(=O)(=O)c2ccc(NC(=O)C(Cl)(Cl)Cl)cc2)nc(C)n1 | 1.3
COc1cc(/C=c2/sc3nc4ccccc4n3c2=O)cc(Br)c1OCc1ccccc1 | 1.8
CCCC1=NN2C(=N)/C(=C/c3ccc(-c4ccccc4C(=O)OC)o3)C(=O)N=C2S1 | -37
O=C1C(=Cc2ccc(OCc3ccc(F)cc3)c(Br)c2)C(=O)c2ccccc21 | 19.1
Cc1ccc(C)c(S(=O)(=O)Nc2ccc(Cl)cc2)c1 | 9
CCOc1cccc(-c2cc(C(=O)Nc3nnc(C)s3)c3ccccc3n2)c1 | 135
CCOC(=O)c1nc2ccccc2[nH]c1=O | 14.3
NC(=O)c1c(NC(=O)Nc2ccc(Cl)cc2)sc2c1CCCC2 | 0.8
COc1cccc(C(=O)Nc2ccc(I)cc2Cl)c1 | 8.2
Cc1cccn2c(=O)c(C=O)c(N3CCC(C)CC3)nc12 | 17
COC(C(=O)NNC(=O)c1cccc(Cl)c1)c1ccccc1 (stereo not drawn) | -5.9
O=c1oc(/C=C\c2ccccc2)nc2ccc(Br)cc12 | 10.7
Cc1cc(/C=C2/NC(=O)NC2=O)c(C)n1-c1cccc(Cl)c1 | 10
N#C/C(=C\c1cn(CC(=O)Nc2ccccc2)c2ccccc12)C(=O)Nc1ccccc1Cl | 126
Cc1ccc(Nc2ccc([N+](=O)[O-])ccc2=O)cc1 | 136
CCCCOc1ccc(C=C2C(=O)N(C)C(=O)N(C)C2=O)cc1 | 8.8
COc1ccc(/C=C2/SC(=O)N(c3ccccc3)C2=O)c(OC)c1 | 5.9
O=C(c1nn2c(C(F)(F)F)cc(-c3ccccc3)nc2c1Cl)N1CCCC1 | 22.7
COc1cc(C2C3=C(CC(C)(C)CC3=O)OC3=C2C(=O)CC(C)(C)C3)cc(OC)c1OC(C)=O | -1.3

SMILES | displacement [%]
COC(=O)C1=C(C(=O)OC)SC(=C2C(=S)C(C)(C)N(C(=O)c3cccc(F)c3)c3ccc(OC)cc32)S1 | -7.9
O=C(O)C(Cc1ccccc1)N1C(=O)/C(=C/c2ccc(Br)cc2)SC1=S (stereo not drawn) | 11.6
Oc1c(Cl)cc(Cl)cc1C=Nc1cccc(C(F)(F)F)c1 | 2.4
Cc1ccccc1NC(=O)c1ccc(C)c(S(=O)(=O)NCc2ccccc2)c1 | -9.5
COc1ccc(N2C(=O)NC(=O)/C(=C/c3ccc(OCc4ccccc4F)cc3)C2=O)cc1 | 63.1
O=C(/C=C/c1ccccc1)Nc1ccc(-c2nc3ccccc3o2)c(O)c1 | 127
COc1ccc(OC(C)C(=O)Nc2ccc(N(C)C)cc2)cc1 (stereo not drawn) | 9.1
COc1cc(/C=C2\SC(=S)N(CC(=O)N3CCCc4ccccc43)C2=O)cc(OC)c1OC | 91.5
N#C/C(=C\c1cn(CC(=O)Nc2ccccc2)c2ccccc12)C(=O)Nc1ccccc1 | -36.7
CC(C)(C)c1ccc(/C=C2\NC(=S)NC2=O)cc1 | -20.2
C=C(C)COc1ccc2cc(-c3nc4ccccc4s3)c(=O)oc2c1 | 66.5
CCN1C(=O)c2cccc3c(NC(=O)c4ccc(C(=O)c5ccccc5)cc4)ccc1c23 | 101
O=C(Nc1ccc(-c2nc3cc(Cl)cc(Cl)c3o2)cc1)c1cccc([N+](=O)[O-])c1 | 62.7
CC(=O)NC1=NC(=O)/C(=C\c2sccc2C)S1 | 98.2
CSc1ccc(/C=c2\sc3nc4ccccc4n3c2=O)cc1 | 7.3
CC(Oc1ccccc1)C(=O)NCc1cccnc1 (stereo not drawn) | 3.9
O=C(NCc1cccnc1)c1cccc(S(=O)(=O)N2CCCCC2)c1 | 2.2
CCc1cc2c(=O)c(-c3nc4ccccc4s3)coc2c(CN(C)C)c1O | -15
Cc1cccc(-c2nc3ccccc3[nH]2)c1 | 10.9
O=C1OC(Nc2ncccn2)(c2ccccc2)c2ccccc21 (stereo not drawn) | -7.3
COc1ccc(CCC(=O)Nc2cc(Cl)cc(Cl)c2)cc1 | 0.3
COC(=O)c1ccccc1-c1ccc(/C=C2/SC(=S)N(c3ccccc3)C2=O)o1 | 70
O=S(=O)(Nc1nc2ccccc2nc1Nc1cccc(O)c1)c1ccc(Cl)cc1 | 7.1
Cc1c(Cl)cccc1N1C(=O)c2ccccc2C1=O | 7.1
CCCCOc1cccc(NC(=O)c2cccc([N+](=O)[O-])c2C)c1 | 5
COc1ccc(OC)c(/C=N/NC(=O)CSc2ncccn2)c1 | 1.1
